# Laboratory results as given in PubChem BioAssay AID720517 (National Center for Advancing Translational Sciences (NCATS), 2013).
# Inconclusive results are not listed. A call without a number means that no potency is given here. Calls of active or inactive are those of the source. The call rests on the fitted dose curve; in most records, active means well fitted activation curve with a large enough effect; inconclusive means small, poorly fitted or top-dose-only effect; inactive means flat fitted curve, though single readings scatter.
# Test: qHTS for Inhibitors of Cell Surface uPA Generation: FP59 Counterscreen for Cherry-picked Compounds
# Conditions: FP59 anthrax toxin cytotoxicity counterscreen, cells; series mostly up to 115 µM
row,Structure (SMILES),Potency
1,COc1ccc2nc(C)cc(Nc3ccccc3O)c2c1,inactive
2,CC(NC(=O)C1CCC(C(=O)NC(C)c2ccccc2)CC1)c1ccccc1 (stereo not given),inactive
3,O=C(CN1CCN(Cc2ccc(Cl)cc2)C1=O)NCc1cccs1,inactive
4,O=C(COC(=O)c1cc([N+](=O)[O-])ccc1NCCO)NCc1cccs1,inactive
5,CCOC(=O)c1c(NC(=S)NC)sc2c1CCCC2,inactive
6,COC(=O)C1=CN(Cc2ccc(F)cc2)C=C(C(=O)OC)C1c1ccc(O)c(OC)c1,inactive
7,CCOC(=O)c1c(NC(=O)COc2ccccc2C#N)sc2c1CC(C)(C)NC2(C)C,inactive
8,COCCNC(=O)C(c1c[nH]c2ccccc12)N(C(=O)c1snc(C(N)=O)c1N)c1cccc(OC)c1 (stereo not given),inactive
9,CC(C)c1ccc(NC(=O)COc2ccc(S(=O)(=O)N3CCOCC3)cc2)cc1,inactive
10,CCOCCOc1cc(NCc2ccccc2)c2ncn(C(C)C)c2c1,inactive
11,Cc1cc(C)n2nc(CNS(=O)(=O)c3ccc(F)c(C)c3)nc2n1,inactive
12,CCC1(CC)NC(=O)N(CC(=O)OCC(=O)c2cc(C)c(C)cc2C)C1=O,inactive
13,O=C(COC(=O)c1ccc2ncsc2c1)NCc1cccc(Cl)c1,inactive
14,C[C@H](CO)N1C[C@H](C)[C@H](CN(C)S(=O)(=O)c2cn(C)cn2)Oc2ccc(NC(=O)Nc3ccc(C(F)(F)F)cc3)cc2CC1=O,inactive
15,COc1cccc(CNC(=O)C2CCCN(S(=O)(=O)c3ccc4c(c3)C(C)(C)C(=O)N4C)C2)c1 (stereo not given),inactive
16,CCN(CC)c1c([N+](=O)[O-])c(=O)sc2ccccc12,inactive
17,CCc1nc(SCC(N)=O)c2c(=O)n(C)c(=O)n(C)c2n1,inactive
18,CCOc1ccc(C2(C)CC(=O)N(C)C2=O)cc1 (stereo not given),inactive
19,O=C(c1ccc(NC(=S)NCc2ccc(Cl)cc2)cc1)N1CCCCC1,inactive
20,COCCOC(=O)C1=C(C)NC(=O)NC1c1cccc2ccccc12 (stereo not given),inactive

row,Structure (SMILES),Potency
1,Cc1cccc(-c2nc(CS(=O)CC(=O)NCc3cccs3)c(C)o2)c1 (stereo not given),inactive
2,COc1ccc2nc(SC(C)C(=O)NC3(C#N)CCCCC3)[nH]c2c1 (stereo not given),inactive
3,Cc1ccc2c(c1)N(CC(=O)NCCCc1ccccc1)C(=O)c1cccnc1O2,inactive
4,Cc1ccc(CN2CCN(Cc3cc4ccccc4o3)CC2CCO)cc1 (stereo not given),inactive
5,CCOC(=O)Cc1csc(NC(=O)Nc2cccc(OC)c2)n1,inactive
6,COc1ccc(CNCCC2(C(C)C)CCOC(C)(C)C2)cc1 (stereo not given),inactive
7,COc1ccc(CCN=c2c([N+](=O)[O-])nn(-c3cccc(C)c3)n2O)cc1OC,inactive
8,COCCNS(=O)(=O)c1cc(OC)c(C)cc1C,inactive
9,O=C(COC(=O)c1cccc([N+](=O)[O-])c1)NNC(=O)c1cccs1,inactive
10,O=C(O)CC1(CC(=O)NCc2ccc(Cl)cc2)CCCCC1,inactive
11,COc1ccc2c(ccn2S(=O)(=O)c2ccccc2)c1,inactive
12,Cc1[nH]c(=O)[nH]c(=O)c1S(=O)(=O)N1CCCc2ccccc21,inactive
13,O=C(CC1(O)C(=O)Nc2ccccc21)c1cccc(Br)c1 (stereo not given),inactive
14,C=CCOC(=O)C1=C(C)NC(C)=C(C(=O)OCC=C)C1c1cn(-c2ccccc2)nc1-c1ccco1,inactive
15,CC1(C)S[C@@H]2[C@H](NC(=O)C(C(=O)O)c3ccccc3)C(=O)N2[C@H]1C(=O)O (stereo not given in full),inactive
16,C/C=C/C(=O)Nc1cccc(C2=NOC3(C2)C[C@@H](C(N)=O)N(C(=O)c2cc([N+](=O)[O-])cc([N+](=O)[O-])c2C)C3)c1 (stereo not given in full),inactive
17,O=C1N[C@@H](Cc2c[nH]c3ccccc23)C(=O)N[C@H]1Cc1ccccc1,inactive
18,COc1ccc([C@@H]2[C@@H]3C(=O)N(C(C)(C)C)C(=O)[C@@H]3[C@]3(C)C(=O)N(c4cccc(Cl)c4)C(=O)N23)cc1,inactive
19,CCOC(=O)C1CCN(CC(=O)Nc2cc(C)nn2-c2nc3ccccc3s2)CC1,inactive
20,COc1ccc(S(=O)(=O)N2CCN(Cc3ccccc3)CC2)c(C)c1,inactive
